# Data: PubChem BioAssay AID651703 (Broad Institute, 2012)
# Out of some 1,200 compounds screened, about 970 (81%) were called active. No rule for the calls is given here. The set was probably picked from earlier hits. A selection follows. Results with a measured potency or affinity are listed apart.
# Target: Transforming acidic coiled-coil-containing protein 3 (Homo sapiens) (UniProt Q9Y6A5)
# Test: ARNT/TACC3 interaction disruptors, potency, confirmation, biochemical, AlphaScreen, cherry-picked samples (AID 651703);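 also: TACC3 partner is the GST-tagged E629A mutant dimer; hits lower the signal meaning they disrupt ARNT binding to TACC3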
# Conditions: AlphaScreen His-ARNT PAS-B / GST-TACC3 binding, luminescence; series mostly up to 68 µM
row,SMILES,outcome
1,C#CCOCCOCCOCCNc1nc(N2CCN(C(=O)[C@H](CCC(=O)O)n3cc([C@@H](N)CCCCN)nn3)CC2)nc(N2CCN(C(=O)[C@H](CCCCN)n3cc([C@@H](N)CC(N)=O)nn3)CC2)n1,inactive
2,C#CCOCCOCCOCCNc1nc(N2CCN(C(=O)C([C@@H](C)O)n3cc([C@@H](N)CCCCN)nn3)CC2)nc(N2CCN(C(=O)C([C@@H](C)O)n3cc([C@@H](N)CCCCN)nn3)CC2)n1 (stereo partly drawn),inactive
3,C#CCOCCOCCOCCNc1nc(N2CCN(C(=O)[C@H](CCCCN)n3cc([C@@H](N)CC(N)=O)nn3)CC2)nc(N2CCN(C(=O)[C@H](CCCCN)n3cc([C@@H](N)CC(N)=O)nn3)CC2)n1,inactive
4,C#CCOCCOCCOCCNc1nc(N2CCN(C(=O)Cn3cc(CCCCN)nn3)CC2)nc(N2CCN(C(=O)[C@H](CCCCN)n3cc(CCCC)nn3)CC2)n1,inactive
5,CCOc1cc(C(=O)NC2CC(C)(C)NC(C)(C)C2)cc(OCC)c1OCC,inactive
6,c1ccc(CN2CCN(CCCNc3ccc4nnc(-c5ccccc5)n4n3)CC2)cc1,inactive
7,Oc1cccc(CN2CCOCC2)c1O,inactive
8,COc1ccc(C(=O)NNC(=O)Cc2coc3cc(OC)ccc23)cc1,inactive
9,CCN(/N=C/c1ccccc1)c1cc(=O)n(C)c(=O)[nH]1,inactive
10,O=C(Nc1ccccc1)N1CCCCN2[C@H](C1)[C@H](c1ccc(C#CC3CC3)cc1)[C@@H]2CO,inactive
11,O=C(NCCCn1ccnc1)c1cc(-c2ccccc2)on1,inactive
12,CC(C)(C)c1cc(C(=O)NCCCn2ccnc2)cc(C(C)(C)C)c1,inactive
13,COc1ccc(-c2cnc3c(c2)C(=O)N([C@H](C)CO)C[C@H](C)[C@H](CN(C)Cc2cccnc2)O3)cc1,inactive
14,O=C(O)C1C2C=CC(C2)C1C(=O)NCCCn1ccnc1 (stereo not drawn),inactive
15,CN(c1ccc(C(=O)N2CCc3ccccc3C2)cc1)S(C)(=O)=O,inactive
16,O=C(C1CC1)N1CCc2cc(Br)cc(S(=O)(=O)NCc3ccccn3)c21,inactive
17,CO[C@H]1CN(C)C(=O)c2cc(NS(=O)(=O)CC(F)(F)F)ccc2OC[C@H](C)N(Cc2cccnc2)C[C@@H]1C,inactive

row,SMILES,outcome
1,O=C(Nc1ccc(Br)cn1)c1cccc(C(=O)Nc2ccc(Br)cn2)c1,inactive
2,O=C(NC1Cc2ccccc2C1)c1cc(-c2ccccc2)on1,inactive
3,c1c[nH]c(CN2CCN(Cc3ncc[nH]3)CC2)n1,inactive
4,CC1(C)CC(=O)C=C(Nc2ccccc2N)C1,inactive
5,O=c1[nH]cnc2c1C(c1ccccc1[N+](=O)[O-])c1c(nc[nH]c1=O)O2,inactive
6,O=C(NCCCCO)c1cc(-c2ccccc2)on1,inactive
7,O=C1CN(C(=O)COC(=O)c2ccc([N+](=O)[O-])o2)c2ccccc2N1,inactive
8,O=C(O)c1c[nH]c2c([N+](=O)[O-])cccc2c1=O,inactive
9,O=C(N/N=C/c1c(Cl)nc2ccccn2c1=O)c1cccnc1,inactive
10,C[C@H](CO)N1C[C@H](C)[C@@H](CN(C)C(=O)Nc2ccc(C(F)(F)F)cc2)Oc2ncc(C3=CCCC3)cc2C1=O,inactive
11,O=C(Nc1cnc2ccccc2c1)c1cc(-c2ccccc2)on1,inactive
12,CCOC(=O)N1CCN(C(=O)CSc2ccc3nnc(-c4ccccn4)n3n2)CC1,inactive
13,O=C(Nc1cccc(F)c1)c1cccnc1NCCc1ccccc1,inactive
14,Cc1ccc(C2=CSC3=NS(=O)(=O)CCN23)cc1,inactive
15,O=C(Nc1ccc2nc(-c3ccccn3)[nH]c2c1)C1CCCCC1,inactive
16,O=C(NN=C1CCCC1)c1ccc(O)cc1O,inactive
